Assay results: ChEMBL document CHEMBL1961873, “Compounds: GSK PKIS; Assays: Nanosyn kinase panel” (2012)

How the values were obtained:
[1] = molecular target: CDK3/Cyclin E (Homo sapiens) (UniProt P24864+Q00526); conditions: at 1 µM;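 further: each figure is a mean percent inhibition of the CDK3/cyclin E complex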
[2] = molecular target: Cyclin-dependent kinase 4 (Homo sapiens) (UniProt P11802); conditions: at 0.1 µM
[3] = molecular target: Cyclin-dependent kinase 4 (Homo sapiens) (UniProt P11802); conditions: at 1 µM
[4] = molecular target: Cyclin-dependent kinase 5 (Homo sapiens) (UniProt Q00535); conditions: at 0.1 µM
Chain of Cyclin-dependent kinase 5 (Homo sapiens) (Q00535 whole entry, looked up): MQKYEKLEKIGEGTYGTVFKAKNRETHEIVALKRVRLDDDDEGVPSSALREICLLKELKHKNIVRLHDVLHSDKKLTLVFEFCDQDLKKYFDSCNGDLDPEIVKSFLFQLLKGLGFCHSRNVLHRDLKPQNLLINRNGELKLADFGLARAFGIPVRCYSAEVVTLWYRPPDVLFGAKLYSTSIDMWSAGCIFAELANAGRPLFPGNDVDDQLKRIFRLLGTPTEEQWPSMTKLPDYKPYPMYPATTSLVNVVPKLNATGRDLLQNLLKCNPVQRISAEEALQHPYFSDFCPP

[5] = molecular target: Cyclin-dependent kinase 5 (Homo sapiens) (UniProt Q00535); conditions: at 1 µM
[6] = molecular target: Cyclin-dependent kinase 6 (Homo sapiens) (UniProt Q00534); conditions: at 0.1 µM
Chain of Cyclin-dependent kinase 6 (Homo sapiens) (Q00534 whole entry): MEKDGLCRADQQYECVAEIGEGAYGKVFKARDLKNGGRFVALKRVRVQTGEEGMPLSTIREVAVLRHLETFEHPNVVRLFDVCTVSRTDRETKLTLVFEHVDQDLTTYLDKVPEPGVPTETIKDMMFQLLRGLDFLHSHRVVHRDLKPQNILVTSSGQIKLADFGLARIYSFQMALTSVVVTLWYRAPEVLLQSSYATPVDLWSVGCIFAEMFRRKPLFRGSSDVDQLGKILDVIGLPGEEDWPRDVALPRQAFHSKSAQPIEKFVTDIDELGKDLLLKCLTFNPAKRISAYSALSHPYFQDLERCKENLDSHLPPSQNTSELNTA

[7] = molecular target: Cyclin-dependent kinase 6 (Homo sapiens) (UniProt Q00534); conditions: at 1 µM
[8] = molecular target: Dual specificity protein kinase CLK2 (Homo sapiens) (UniProt P49760); conditions: at 0.1 µM
Chain of Dual specificity protein kinase CLK2 (Homo sapiens) (P49760 whole entry, looked up): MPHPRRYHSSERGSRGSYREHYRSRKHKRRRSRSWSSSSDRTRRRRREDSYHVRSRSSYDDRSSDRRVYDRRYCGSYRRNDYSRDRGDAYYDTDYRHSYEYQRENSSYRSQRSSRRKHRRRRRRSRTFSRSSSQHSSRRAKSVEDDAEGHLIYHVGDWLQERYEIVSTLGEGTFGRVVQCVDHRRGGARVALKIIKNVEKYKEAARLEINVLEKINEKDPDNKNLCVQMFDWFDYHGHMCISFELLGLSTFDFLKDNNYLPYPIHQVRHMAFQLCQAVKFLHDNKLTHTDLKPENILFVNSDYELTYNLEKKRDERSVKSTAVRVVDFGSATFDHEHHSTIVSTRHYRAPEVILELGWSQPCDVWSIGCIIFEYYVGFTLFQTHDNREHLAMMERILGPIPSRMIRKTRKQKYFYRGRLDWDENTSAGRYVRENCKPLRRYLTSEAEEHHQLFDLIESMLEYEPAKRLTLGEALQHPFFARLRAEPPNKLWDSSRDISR

[9] = molecular target: Dual specificity protein kinase CLK2 (Homo sapiens) (UniProt P49760); conditions: at 1 µM
[10] = molecular target: Dual specificity protein kinase CLK3 (Homo sapiens) (UniProt P49761); conditions: at 0.1 µM
Chain of Dual specificity protein kinase CLK3 (Homo sapiens) (P49761 whole entry, looked up): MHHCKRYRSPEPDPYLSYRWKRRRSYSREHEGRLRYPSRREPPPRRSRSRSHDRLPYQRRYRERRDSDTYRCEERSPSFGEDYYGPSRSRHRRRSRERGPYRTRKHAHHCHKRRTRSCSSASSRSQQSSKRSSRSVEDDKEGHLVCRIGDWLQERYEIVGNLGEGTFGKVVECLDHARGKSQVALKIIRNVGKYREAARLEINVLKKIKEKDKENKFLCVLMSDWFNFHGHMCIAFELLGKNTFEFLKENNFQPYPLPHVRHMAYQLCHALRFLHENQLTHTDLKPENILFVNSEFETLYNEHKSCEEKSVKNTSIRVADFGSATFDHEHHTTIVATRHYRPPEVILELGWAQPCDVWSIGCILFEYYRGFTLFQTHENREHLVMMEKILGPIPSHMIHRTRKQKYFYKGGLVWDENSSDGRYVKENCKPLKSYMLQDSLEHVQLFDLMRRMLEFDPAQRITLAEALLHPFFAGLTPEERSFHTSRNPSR

Chain of Cyclin-dependent kinase 4 (Homo sapiens) (P11802 whole entry): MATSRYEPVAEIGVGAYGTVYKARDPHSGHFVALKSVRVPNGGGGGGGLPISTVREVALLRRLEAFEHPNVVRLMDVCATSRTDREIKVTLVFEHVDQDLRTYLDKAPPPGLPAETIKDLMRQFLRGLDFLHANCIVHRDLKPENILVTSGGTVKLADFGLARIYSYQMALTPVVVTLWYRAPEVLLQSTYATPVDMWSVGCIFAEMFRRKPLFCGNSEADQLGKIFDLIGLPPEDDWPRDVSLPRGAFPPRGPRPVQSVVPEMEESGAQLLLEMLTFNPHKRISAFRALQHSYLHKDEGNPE
Chain of CDK3/Cyclin E (Homo sapiens) (P24864 whole entry, looked up): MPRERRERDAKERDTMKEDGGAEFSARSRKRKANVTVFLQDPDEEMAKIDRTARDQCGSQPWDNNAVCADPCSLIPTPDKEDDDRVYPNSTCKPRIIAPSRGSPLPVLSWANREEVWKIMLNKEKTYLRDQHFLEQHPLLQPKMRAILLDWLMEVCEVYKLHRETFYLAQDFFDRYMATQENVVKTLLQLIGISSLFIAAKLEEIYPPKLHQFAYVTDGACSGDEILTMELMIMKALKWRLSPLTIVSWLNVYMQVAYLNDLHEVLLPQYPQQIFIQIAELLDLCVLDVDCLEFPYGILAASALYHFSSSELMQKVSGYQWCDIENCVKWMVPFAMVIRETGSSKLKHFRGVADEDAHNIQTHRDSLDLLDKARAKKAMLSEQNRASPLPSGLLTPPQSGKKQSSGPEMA
Chain of CDK3/Cyclin E (Homo sapiens) (Q00526 whole entry, looked up): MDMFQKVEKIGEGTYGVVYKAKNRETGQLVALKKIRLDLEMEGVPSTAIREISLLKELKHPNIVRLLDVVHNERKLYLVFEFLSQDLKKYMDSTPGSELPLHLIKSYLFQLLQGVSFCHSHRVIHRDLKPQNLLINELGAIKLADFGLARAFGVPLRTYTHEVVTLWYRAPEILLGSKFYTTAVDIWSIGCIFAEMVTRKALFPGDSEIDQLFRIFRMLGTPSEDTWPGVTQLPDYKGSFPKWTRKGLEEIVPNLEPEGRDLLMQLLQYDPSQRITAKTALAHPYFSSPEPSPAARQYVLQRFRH

| SMILES | inhibition [1] | inhibition [2] | inhibition [3] | inhibition [4] | inhibition [5] | inhibition [6] | inhibition [7] | inhibition [8] | inhibition [9] | inhibition [10] |
| --- | --- | --- | --- | --- | --- | --- | --- | --- | --- | --- |
| COC(=O)Nc1nc2cc(Oc3cccc(NC(=O)Nc4cc(C(F)(F)F)ccc4F)c3)ccc2[nH]1 | -1.48% | 1.83% | 2.11% | 0.65% | 1.39% | -5.71% | 1.18% | -0.8% | 1.04% | -0.93% |
| NCc1ccc(-c2nc(-c3ccc(Cl)c(O)c3)c(-c3ccncc3)[nH]2)cc1 | -2.19% | 1.89% | 3.19% | 1.65% | 3.47% | -3.35% | 1.53% | 2.01% | 0.72% | 0.63% |
| CN1CCC(C(=O)Nc2n[nH]c3nnc(-c4ccccc4)cc23)CC1 | 5.97% | 8.86% | 29.4% | 1.11% | 3.61% | 7.11% | 21.4% | 1.34% | 2.3% | 1.91% |
| COc1ccccc1Nc1ncc(-c2ccccc2)o1 | -1.14% | 0.89% | 2.21% | 0.04% | 1.68% | -0.22% | -0.99% | 0.98% | 0.86% | 1.23% |
| COc1ccc(-c2nn3ncccc3c2-c2ccnc(Nc3ccc(Cl)c(C(F)(F)F)c3)n2)cc1 | -0.57% | 1.13% | 2.09% | 0.45% | 0.19% | 0.68% | 1.73% | 0.95% | 1.59% | 1.77% |
| COc1ccc(-c2coc3ncnc(N)c23)cc1 | 0.08% | 4.16% | 5.78% | 2.66% | 3.84% |  | 3.88% | 3.15% | 3.42% | 1.07% |
| CS(=O)(=O)CCNCc1ccc(-c2ccc3ncnc(Nc4ccc(OCc5cccc(F)c5)c(C(F)(F)F)c4)c3c2)o1 | -2.95% | 2.52% | 2.44% | 0.38% | 0.07% |  | -2.6% | 0.58% | 0.13% | 1.49% |
| COc1cc2ncn(-c3cc(O[C@H](C)c4ccccc4Cl)c(C(N)=O)s3)c2cc1OC | 5.51% | 2.41% | 3.26% | 0.86% | 1.47% | -0.21% | -0.74% | 3.38% | 5.22% | 2.12% |
| Nc1ncnc2occ(-c3ccc(NC(=O)Nc4cccc(C(F)(F)F)c4)cc3)c12 | 16.6% | 3.45% | 6.6% | 0.37% | 4.7% | 1.3% | 2.21% | 0.14% | 2.59% | 1.01% |
| CC1=C(C(=O)Nc2ccc3[nH]ncc3c2)C(c2ccc(Cl)c(Cl)c2)CC(=O)N1 (centres undefined) | 0.2% | 0.92% | -0.63% | -0.73% | -0.62% | 2.47% | 0.05% | 0.09% | 4.18% | 0.34% |
| Cc1cccc(-c2n[nH]cc2-c2ccc3ncccc3n2)n1 | -2.25% | -0.55% | 2.39% | -0.23% | 0.38% | -3.86% | 0.55% | -0.31% | 3.44% | 0.37% |
| Cc1nnc(-c2ccc(C)c(-c3ccc(C(=O)Nc4cccc(C#N)c4)cc3)c2)o1 | -0.82% | 0.95% | 0.68% | 0.65% | 1.71% | 1.26% | 3.14% | 1.15% | -0.94% | 0.91% |
| c1cnn2ncc(-c3ccnc(Nc4ccc5c(c4)OCCO5)n3)c2c1 | 85.6% | 51.9% | 85.7% | 57.4% | 90.4% | 46.5% | 85% | 90.1% | 97.6% | 12.6% |
| Nc1nc(-c2ccc3c(c2)C(=Cc2cc(Br)c(O)c(Br)c2)C(=O)N3)cs1 | -0.65% | -0.86% | 2.39% | 1.35% | 2.98% | -5% | -0.79% | 1.02% | 2.39% | 0.15% |
| Cc1nn(C)c2cc(N(C)c3ccnc(Nc4cccc(S(N)(=O)=O)c4)n3)ccc12 | -0.68% | 1.72% | 4.46% | 0.41% | 2.78% |  | -0.34% | 0.73% | 0.86% | 1.2% |
| COc1cc2c(cc1Nc1nc(N3CCc4ccccc43)c3cc[nH]c3n1)N(C(=O)CN(C)C)CC2 | 1.66% | 2.1% | 3.3% | 0.44% | 0.4% | 0.95% | 1.09% | 7.85% | 44.4% | 0.14% |
| O=C(Nc1n[nH]c2nc(-c3ccco3)c(Br)cc12)C1CC1 | 2.69% | 2.78% | 8.19% | 0.87% | 3.63% | -1.81% | 12.9% | 1.95% | 2.79% | 0.97% |

| SMILES | inhibition [1] | inhibition [2] | inhibition [3] | inhibition [4] | inhibition [5] | inhibition [6] | inhibition [7] | inhibition [8] | inhibition [9] | inhibition [10] |
| --- | --- | --- | --- | --- | --- | --- | --- | --- | --- | --- |
| COC(=O)Nc1nc2cc(Oc3ccc(NC(=O)Nc4cccc(C(=O)O)c4)cc3)ccc2[nH]1 | -0.13% | -1.05% | 2.01% | -1.87% | -0.58% | 4.45% | 2.67% | 2.17% | 0.77% | -3.22% |
| CCn1c(-c2nonc2N)nc2ccncc21 | -0.78% | 1.15% | 3.35% | 0.45% | 1.71% |  | -1.56% | 3.93% | 3.92% | -0.93% |
| COc1cccc(-n2ncc3c(N/N=C/c4cccc(F)c4)ncnc32)c1 | 5.59% | 0.03% | 22.1% | 3.4% | 34.2% | -5.64% | 17.1% | 2.25% | 1.15% | -2.19% |
| Nc1ncnc2occ(-c3ccc(NC(=O)Nc4cc(C(F)(F)F)cc(C(F)(F)F)c4)cc3)c12 | 7.22% | 1.55% | 2.23% | 0.25% | 1.52% | -0.28% | 3.73% | 0.31% | 2.87% | 0.61% |
| O=C1NC(=O)C(c2ccccc2Cl)=C1Nc1cccc(O)c1 | 19.4% | 7.12% | 25.4% | 4.62% | 26.6% | 7.16% | 28.7% | 4.29% | 36.9% | 2.2% |
| CCCN1CCC=C(c2ccc(Nc3nc(Nc4ccccc4C(N)=O)c4cc[nH]c4n3)c(C)c2)C1 | 4.3% | 4.35% | 10.9% | 1.88% | 9.85% | 0.69% | 5.64% | 38.2% | 88.9% | -0.17% |
| CC1=C(C(=O)Nc2ccc3[nH]ncc3c2)C(c2ccc3ccccc3c2)CC(=O)N1 (centres undefined) | 2.9% | 2.41% | 2.46% | 1.12% | 3.42% | 3.45% | 4.44% | 1.34% | 2.42% | 2.41% |
| NS(=O)(=O)c1cccc(-c2ccc3c(NC(=O)C4CC4)n[nH]c3c2)c1 | 1.71% | -1.17% | 1.45% | 0.87% | 1.78% | -1.94% | 6.01% | -0.55% | -0.78% | 0.83% |
| CCc1cccc(NC(=O)Nc2ccc(Oc3ccc4nc(NC(=O)OC)[nH]c4c3)cc2)c1 | -1.16% | 0.97% | 1.5% | -0.16% | -0.09% | 7.42% | 1.51% | 0.09% | 1.38% | 0.3% |
| CCn1c(-c2nonc2N)nc2cnc(Oc3cccc(NC(=O)c4ccc(OCCN5CCOCC5)cc4)c3)cc21 | -2.11% | 3.32% | 2.38% | -0.26% | 0.42% | -1.58% | -0.79% | -0.98% | -0.12% | 0.57% |
| CCn1c(-c2nonc2N)nc2cncc(C(=O)N3CC[C@H](N)C3)c21 | -2.13% | 2.98% | 2.35% | 0.46% | 0.69% | -1.51% | 4.8% | 5.07% | 21.6% | 1.31% |
| [O-][S+]1CCN(Cc2ccc(-c3ccc4ncnc(Nc5ccc(OCc6ccccc6)c(F)c5)c4c3)o2)CC1 | -0.37% | 1.78% | 2.34% | 0.47% | 0.42% | -2.8% | -0.74% | 1.05% | 0.69% | 0.9% |
| CCn1c(-c2nonc2N)nc2c(C#CC(C)(C)O)nc(CN3CCCC3)cc21 | -0.95% | 1.6% | 2.5% | 1.06% | 2.14% | -8.94% | 0.66% | -0.92% | 1.46% | -1.6% |
| COc1cc2ncn(-c3cc(OCc4ccccc4Cl)c(C(N)=O)s3)c2cc1OC | -0.63% | 2.27% | 5.4% | 1.51% | 4.46% | -4.1% | 0.43% | 1.87% | 3.23% | 1.33% |
| CS(=O)(=O)CCNCc1ccc(-c2ccc3ncnc(Nc4ccc(OCc5ccccc5)c(Cl)c4)c3c2)o1 | -1.2% | -0.14% | 4.1% | 2.15% | 3.8% | -5.27% | -2.22% | 2.2% | 1.75% | 0.36% |
| N#Cc1c(NC(=O)c2cccc3ccccc23)sc2c1CCCC2 | -0.77% | 3.82% | 6.92% | 1.3% | 5.67% |  | 4.55% | 1.29% | 0.3% | 0.63% |
| CC(=O)Nc1cccc(C#Cc2cncnc2Nc2ccc(OCc3cccc(F)c3)c(Cl)c2)n1 | -0.89% | -1.95% | -1.42% | 0.24% | 1.19% | -1.85% |  | 0.62% | 0.84% | -0.78% |
